Assay results taken from PubChem BioAssay AID1240 (Sanford-Burnham Center for Chemical Genomics, 2008).
Hit rate of the full screen: of about 50,000 compounds, about 800 (1.6%) showed an effect of 50% or more. This excerpt belongs to a sample that is enriched for strong results.

Target: Bcl-2-like protein 10 (Homo sapiens) (UniProt Q9HD36)
Assay: TR3 peptide-Bcl-B binding displacers, biochemical primary FP assay, phenotype converters (AID 1240);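 note: 0% = Bcl-B with tracer peptide and DMSO and 100% = tracer peptide lacking Bcl-B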
Conditions: GST-Bcl-B / FITC-TR3 peptide fluorescence polarization; stronger effect = higher value; compound at 3.75 mg/L

Sequence of Bcl-2-like protein 10 (Homo sapiens) (Q9HD36 whole entry, looked up): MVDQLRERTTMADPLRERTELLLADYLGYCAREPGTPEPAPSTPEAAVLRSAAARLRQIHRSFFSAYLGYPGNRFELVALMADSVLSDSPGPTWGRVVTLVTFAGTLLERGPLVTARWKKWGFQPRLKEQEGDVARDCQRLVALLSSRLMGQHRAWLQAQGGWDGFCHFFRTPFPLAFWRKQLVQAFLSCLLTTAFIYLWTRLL

SMILES	displacement
Cc1ccc(/C=C/C(=O)Nc2cccc3ccccc23)o1	-7.3%
CCCC1=NN2C(=N)/C(=C/c3ccccc3C)C(=O)N=C2S1	32.9%
N#CC(C#N)=Cc1cn(CC(=O)Nc2ccccc2)c2ccccc12	-17.6%
Cc1cc(C=C2C(=O)NC(=S)NC2=O)c(C)n1-c1ccc(Br)cc1	21%
Cc1cc(/C=C2/NC(=S)NC2=O)c(C)n1-c1cccc(Cl)c1	-12.9%
O=c1oc2ccccc2cc1-c1nc2ccccc2s1	-1%
CC1=NN(c2ccc(S(N)(=O)=O)cc2)C(=O)/C1=C\c1ccc(-c2ccc(C)c(Cl)c2)o1	4%
COc1ccc(-c2nnc(SCC(=O)Nc3ccc(C)cc3Br)o2)cc1	14.5%
COc1ccc(C(=O)Nc2cccc(NC(=O)c3ccc(F)cc3)c2)cc1Br	2.2%
Cc1ccsc1/C=C(\C#N)c1nc(-c2cccc(Br)c2)cs1	95.2%
CCOc1ccccc1NC(=O)c1cc(C(=O)OC)cc([N+](=O)[O-])c1	-7.1%
COc1ccc(Br)cc1/C=C/C(=O)Nc1nc2ccc(C)cc2s1	-22.6%
Cc1ccc([N+](=O)[O-])cc1-c1ccc(/C=C(\C#N)c2nc3ccccc3[nH]2)o1	-0.7%
COC(=O)C(NS(=O)(=O)c1ccccc1)C(C)C (configuration not stated)	-12%
COc1ccc(N(CC(=O)Nc2ccccc2C)S(C)(=O)=O)cc1Cl	-10.4%
COc1ccc(S(=O)(=O)N2CCN(C3CC4CCC3C4)CC2)cc1 (configuration not stated)	-1.9%
O=C(Nc1sc2c(c1C(=O)Nc1ccccn1)CCCCC2)c1ccccc1	95%
O=C(O)CCC(=O)Nc1ccc(CC(=O)O)cc1	21.4%
Cc1cc(Cl)ccc1OCC(=O)NCC1CCCO1 (configuration not stated)	1.4%
COc1ccc(-c2cc(CC(=O)c3ccccc3)cc(-c3ccc(OC)cc3)n2)cc1	7.7%
O=C(CCCN1C(=O)/C(=C\c2cccs2)SC1=S)Nc1cccnc1	-0.9%
O=C1NC(=O)c2ccc3c4c(ccc1c24)CC3	55.5%
Cc1ccsc1/C=C(/C#N)c1nc(-c2ccc(Br)cc2)cs1	132%

SMILES	displacement
Cc1nc(C)c(/C(O)=C/c2nc3ccccc3[nH]c2=O)o1	-8.5%
CCOC(=O)C(C(C)=O)c1cc(NS(=O)(=O)c2ccc(C)cc2)c2ccccc2c1NS(=O)(=O)c1ccc(C)cc1 (configuration not stated)	78.8%
COC(=O)c1ccc(NC(=O)CC2Sc3ccccc3NC2=O)cc1 (configuration not stated)	3.1%
O=C(Cn1cc(C=C2C(=O)NC(=S)NC2=O)c2ccccc21)Nc1ccccc1	130%
O=C1CC(c2ccccc2)CC2=C1C(c1ccc(F)cc1)Nc1ccccc1N2 (configuration not stated)	2.3%
CCc1ccc(-n2c(C)cc(/C=C3/NC(=O)NC3=O)c2C)cc1	-6.3%
O=C1OC(c2ccccc2)=C/C1=C\c1c(Cl)cccc1Cl	-5.8%
CCOC(=O)c1c(C)n(C)c2c1cc(O)c1ccccc12	-0.3%
CCn1c2ccccc2c2cc(C=Nc3ccccc3C(=O)Nc3ccccc3)ccc21	-5.9%
O=C1CC(Nc2ccc(F)cc2)C(=O)N1c1ccccc1C(F)(F)F (configuration not stated)	1.1%
O=C(/C=C/c1ccccc1)Nc1ccc(O)c(-c2nc3ccccc3o2)c1	-3.2%
CCN(CC)c1ccc(NC(=O)c2ccc3ccccc3n2)cc1	1.3%
Fc1ccc(-c2nnn(Cc3c(F)cccc3Cl)n2)cc1	-6.4%
Cc1ccc(OCc2nnc(NC(=O)Nc3cccc(Cl)c3)s2)cc1C	14.2%
O=C(/C=C/c1cccc(C(F)(F)F)c1)Nc1ccccc1[N+](=O)[O-]	7%
O=C(CC1S/C(=N\N=C\c2cccs2)NC1=O)Nc1ccc(C(=O)O)cc1 (configuration not stated)	121%
O=C(Cn1cc(/C=C2\NC(=S)NC2=O)c2ccccc21)Nc1ccccc1	-41.9%
O=C(c1nn2c(C(F)(F)F)cc(-c3ccccc3)nc2c1Cl)N1CCCC1	22.7%
O=[N+]([O-])c1ccc2oc(-c3ccccc3)nc2c1	5%
Cc1cc(OCC(=O)NC2C3CC4CC(C3)CC2C4)ccc1Br (configuration not stated)	-6.7%
COc1ccc(C2CC(c3ccc(F)cc3)=NN2c2ccccc2F)cc1OC (configuration not stated)	-4.3%
COc1ccc(Cl)cc1C(=O)Nc1nc(-c2ccc(Cl)cc2Cl)cs1	9.7%
O=C1/C(=C/c2ccc(Cl)c(Cl)c2)SC(=S)N1Cc1ccco1	14.2%

SMILES	displacement
Cc1ccc(-n2nc3cc(C)c(NC(=O)c4ccco4)cc3n2)cc1	107%
O=C(Nc1ccc(F)c(Cl)c1)c1cc([N+](=O)[O-])ccc1Cl	-10.3%
CSc1ccc(Cl)c(C(=O)Nc2ccc(Cl)cn2)c1	-39.3%
O=C1NC(=O)C(=Cc2cn(CCOc3ccc(Br)cc3)c3ccccc23)C(=O)N1	73.8%
Oc1c(Cl)cc(Cl)cc1C=Nc1cccc(C(F)(F)F)c1	2.4%
Cc1ccc(-c2nn(-c3ccccc3)cc2/C=C(\C#N)C(N)=O)o1	61.7%
O=C(COc1ccccc1[N+](=O)[O-])Nc1ccc(-c2nc3ccccc3o2)cc1	-1.3%
CCOC(=O)C1=C(C)N=c2s/c(=C\c3ccc(I)cc3)c(=O)n2C1c1ccc(OC)c(OC)c1 (configuration not stated)	111%
CCCc1c(C)nc2c(Cl)cccc2c1SCC(=O)O	-1.7%
Cc1cccc(OCC(=O)Nc2ccc(C)c(C)c2)c1	-13.9%
O=C(/C=C/c1ccco1)Nc1nc2ccc(Br)cc2s1	59.2%
Cc1ccc(-c2nc3cc(Cl)cc(Cl)c3o2)cc1NC(=O)c1ccc2c(c1)OCCO2	6.6%
COc1ccc2[nH]c3c(c2c1)CCn1c-3nc2scc(-c3ccccc3)c2c1=O	0.2%
Cc1ccc(C(=O)NCCCN2CCOCC2)c2ccccc12	-1.8%
COc1ccc(-c2cc(C(F)(F)F)n3nc(C(=O)O)c(Cl)c3n2)cc1	3.2%
CN(C)c1ccc(/C=N/NC(=O)CNC(=O)c2ccc(F)cc2)cc1	2.3%
CCOc1ccc(-c2cc(C(=O)Nc3nnc(C)s3)c3ccccc3n2)cc1	6.3%
CC(C)(CNC(=O)c1cccnc1)CNC(=O)c1cccnc1	7.9%
COC(=O)CCN1C(=O)/C(=C\c2cc(Br)c(O)c(OC)c2)SC1=S	53.8%
O=C(O)c1ccc(Cl)c(-c2ccc(C=C3C(=O)c4ccccc4C3=O)o2)c1	99.1%
O=C(N/N=C/c1cc(Cl)ccc1OCc1c(F)cccc1Cl)c1cccnc1	-2%
